# Bioassay records from PubChem BioAssay.
# SMARCA2 activ: SMARCA2 function activation, primary screen | MG213 cells, MMTV-luciferase reporter, dexamethasone, overnight | activation, % at 9.1 µM | actives 1% (n = 370,000) | AID 652017; in the data active = activation above about 7.8%;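 also: 0% = vehicle wells and 100% = reference activator wells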
# ABCB6 inh 2: blocks the human ABCB6 transporter. K562-ABCB6 porphyrin accumulation, flow cytometry, 1 h; hits give low values. fluorescence ratio to DMSO, % at 10 µM. actives 0.19% (n = 360,000);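 active = fluorescence ratio to DMSO below 75%, the collection mean minus 3 SD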;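 also: signal is porphyrin accumulated inside mitochondria; 100% equals median channel fluorescence of DMSO control wells; lower ratio means ABCB6 inhibition with less porphyrin fluorescence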
# Target sequence (Q9NP58 whole entry, looked up): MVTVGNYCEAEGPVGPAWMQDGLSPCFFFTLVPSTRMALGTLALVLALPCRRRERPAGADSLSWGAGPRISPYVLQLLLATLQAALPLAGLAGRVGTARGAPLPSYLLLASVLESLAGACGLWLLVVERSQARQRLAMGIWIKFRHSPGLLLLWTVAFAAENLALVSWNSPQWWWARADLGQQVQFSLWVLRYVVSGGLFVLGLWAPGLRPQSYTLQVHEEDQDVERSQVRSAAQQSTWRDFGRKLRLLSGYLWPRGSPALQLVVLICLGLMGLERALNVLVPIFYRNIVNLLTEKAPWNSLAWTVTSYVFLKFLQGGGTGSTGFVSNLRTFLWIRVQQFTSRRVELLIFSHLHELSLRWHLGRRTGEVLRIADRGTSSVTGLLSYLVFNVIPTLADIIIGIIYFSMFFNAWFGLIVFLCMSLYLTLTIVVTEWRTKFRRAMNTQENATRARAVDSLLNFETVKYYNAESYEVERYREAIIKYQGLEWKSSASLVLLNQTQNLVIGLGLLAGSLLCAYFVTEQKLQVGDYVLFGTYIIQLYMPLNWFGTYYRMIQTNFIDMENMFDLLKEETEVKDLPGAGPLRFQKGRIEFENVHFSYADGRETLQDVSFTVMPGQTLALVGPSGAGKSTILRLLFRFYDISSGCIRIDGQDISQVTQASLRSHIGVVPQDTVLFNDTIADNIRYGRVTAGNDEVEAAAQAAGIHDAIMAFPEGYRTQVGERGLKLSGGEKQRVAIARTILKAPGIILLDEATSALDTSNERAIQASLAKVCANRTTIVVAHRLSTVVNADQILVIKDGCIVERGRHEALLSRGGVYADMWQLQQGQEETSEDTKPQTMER
# MsrA act: bovine methionine sulfoxide reductase A activation | purified bovine MsrA, absorbance read-out | activation, % at 10.6 µM | actives 0.3% (n = 360,000); in the data active = activation above about 7.5%;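 also: 0% = vehicle and 100% = reference activator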
# MsrA inh: inhibitors of bovine MsrA. purified bovine MsrA, absorbance read-out. inhibition, % at 15.5 µM. actives 0.75% (n = 360,000). AID 651718;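 also: 0% = vehicle wells with enzyme and 100% = reference inhibitor wells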
# MsrA inh confirm: confirmation of bovine MsrA inhibitors; actives 41% (n = 2,300); purified bovine MsrA, absorbance read-out; shares compounds with MsrA inh; inhibition, % at 15.5 µM;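 also: coupled to thioredoxin reductase with NADPH and selenocystamine and DMSO as substrate; 0% = vehicle only and 100% = full effect of reference inhibitor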
# * hit, by the source's call; · = no result given. A selection: hits, their analogues and other compounds. The true share with any hit is near 2.1%. Rule as the data show it, unless noted: active = inhibition above about 4.5%; inactive = the rest.
SMILES,SMARCA2 activ,ABCB6 inh 2,MsrA act,MsrA inh,MsrA inh confirm
CCOC(=O)Cc1nc(N2CCCN(C(C)=O)CC2)c2c(C)c(C(=O)OCC)sc2n1,-3,·,·,·,·
O=C(N/C=N/OCc1ccc(Cl)cc1Cl)NOCc1ncc(C(F)(F)F)cc1Cl,-2,102,0,15*,11*
CCOC(=O)CN1N=C(/C=C/c2ccc(OCC)cc2)CCC1=O,0,103,-6,7.2*,4
COc1ccc(Nc2cc3n(c(=O)n2)CCc2cc(OC)c(OC)cc2-3)c(C)c1,5,104,-5,4.9*,3
c1ccc(Cn2c(-c3ccco3)nc3nc4ccccc4nc32)cc1,6,110,-2,2,·
CCOC(=O)c1ccc(Nc2c(OCC)c(=O)c2=O)cc1,0,97,-7,5.9*,3
O=C(Nc1ccc2oc(-c3ccccc3Cl)nc2c1)c1ncn[nH]1,2,90,-2,0,·
C/C(=N\N=C1\NC(=O)C(CC(=O)Nc2ccc(Cl)cc2)S1)c1ccco1 (centres undefined),-5,103,-5,4.8*,4.8*
CN1CCN(CCCNC(=O)c2ccc(/C=C3\Oc4ccccc4N(Cc4ccccc4F)C3=O)cc2)CC1,7,99,-1,0,·
COc1ccc(C(C(=O)N(C)C2CCCC2)N(Cc2ccc(F)cc2)C(=O)c2sccc2Cl)cc1OC (centres undefined),-1,·,·,·,·
CCCCCc1c(-c2cccc(OC)c2)ncn1CCc1ccccc1OC,-2,113,-2,21*,18*
O=C(CC1S/C(=N/N=C/c2ccco2)NC1=O)Nc1ccccc1 (centres undefined),-3,94,-3,5.3*,5.3*
Cc1ccc(SCn2nnc3ccccc3c2=O)c(C)c1,5,93,-3,-1,·
O=C(N/C(=C/c1ccco1)C(=O)N1CCOCC1)c1ccc([N+](=O)[O-])cc1,-1,97,-4,1,·
COc1ccccc1C(=O)n1ccc2ccc(-c3ccc4ccn(Cc5ccc(C#N)cc5)c4c3)cc21,0,·,·,·,·
N#Cc1c(-c2ccc(Cl)cc2)c(C#N)c(=O)n(N)c1N,-5,101,-4,4.9*,3
Cc1nonc1C(=O)N/N=C/c1ccc(O)cc1O,-2,93,-3,5.1*,3
CCOc1cc(S(=O)(=O)NCc2ccco2)c(OCC)cc1-n1cnnn1,-1,109,-3,7.7*,3
O=C(CC1S/C(=N/N=C/c2cccs2)NC1=O)Nc1ccc(Cl)cc1 (centres undefined),-2,96,-4,1,·
Cc1ccc(C(=O)N/N=C/C=C/c2ccccc2)o1,0,96,-7,8.8*,8.2*
Clc1ccccc1-c1ccc(/C=N/n2cnnc2)o1,-2,97,-9,5.7*,5.5*
CC(C)(C)OC(=O)N1CCC(c2ccc[nH]2)(c2c[nH]c3ccccc23)CC1,-2,·,·,·,·
O=C(CN1C(=O)S/C(=C\c2cccs2)C1=O)Nc1ccc(O)c(C(=O)O)c1,2,103,-4,5.3*,5.8*
Cc1ccc(N2C(=O)c3ccccc3C2C(=O)c2ccc(O)cc2O)cc1 (centres undefined),1,99,-6,6.2*,6.0*
COC(=O)c1ccc(N=NN2CCOCC2)cc1,1,100,-4,6.6*,2
SMILES,SMARCA2 activ,ABCB6 inh 2,MsrA act,MsrA inh,MsrA inh confirm
CCOC(=O)N/N=C(\CCC(=O)O)c1cccs1,-3,99,-2,0,·
CCOc1ccc(CC2S/C(=N/N=C/c3ccco3)NC2=O)cc1 (centres undefined),3,105,-3,4,·
Cc1ccc(Cn2nnc3c2-c2ccccc2S(=O)(=O)N(C(C)(C)C)C3)cc1,0,·,·,·,·
NNC(=O)c1cccc(COc2ccc(Br)cc2)c1,1,100,-1,0,·
C=CCSC1=NC(=O)/C(=C/c2cccs2)S1,0,98,-6,4,·
CN(C)c1ccc(C=C2C=C(c3ccccc3)OC2=O)cc1,-2,114,3,0,·
O=C1NCCN1C(=O)c1cccc(Cl)c1,-2,111,0,12*,9.9*
CCOC(=O)C1CCCN(C(=O)c2cnn3c(C(F)F)cc(-c4ccc(C)cc4)nc23)C1 (centres undefined),-2,85,6,29*,23*
O=C1OCCN1C(=O)[C@H]1[C@H](c2ccc([N+](=O)[O-])cc2)C(c2cccc(Cl)c2)=NN1c1ccc(Br)cc1,-4,97,-4,1,·
N#C/C(=C/c1ccc(CNS(=O)(=O)c2ccccc2)o1)C(=O)NCc1ccccc1,-2,93,-3,4.8*,4
COC(=O)C1CN(Cc2ccc(F)cc2)CCS(=O)(=O)N1Cc1cn(CCOC(C)=O)nn1 (centres undefined),1,·,·,·,·
COc1cc(-c2nnc3sc(C4CCCCC4)nn23)cc(OC)c1OC,·,91,-5,·,·
Cc1ccc(-n2c(N)c(C#N)c(-c3ccccc3)c(C#N)c2=O)cc1,0,100,-5,4.9*,2
Cc1ccc(NC(=O)CN2C(=O)S/C(=C/c3ccc(-c4cc(C(=O)O)ccc4C)o3)C2=O)cc1C,-4,88,-9,1,·
Nc1ccc(-c2nc3ccccc3s2)cn1,6,102,-3,5.3*,2
COC(=O)CSC1=C(C#N)C(=O)NC2(CCCCC2)S1,-4,105,-17,5.7*,4
COCc1nnc(NC(=O)c2cc(C(=O)OC)cc([N+](=O)[O-])c2)s1,0,92,3,1,·
Cn1nnnc1SCC(=O)NCc1ccc2c(c1)OCO2,2,100,-1,0,·
CCCCCCCCNC(=O)C1CSCCS(=O)(=O)N1Cc1ccccc1 (centres undefined),1,·,·,·,·
CC(=O)OC1COC(n2ccc3cc([N+](=O)[O-])ccc32)C(OC(C)=O)C1OC(C)=O (centres undefined),-8,97,-4,6.0*,3
NC1=NC(=O)/C(=C/c2cccs2)S1,-1,101,-4,6.2*,4
C/C(=C\C=C\c1ccccc1)C(=O)c1c(C)cc(C)[nH]c1=O,-2,86,-8,7.4*,5.9*
CC(=O)c1ccc(COC(=O)c2cc3ccccc3oc2=O)cc1,5,95,-6,8.3*,4
Cc1cc(/C=C(\C#N)C(=O)NCc2ccco2)c(C)n1-c1ccc(C(=O)O)cc1,3,96,-3,6.8*,3
COc1ccc(NC(=O)CSc2ncnc3scc(-c4ccc(C)cc4)c23)cc1OC,-2,·,·,·,·
COc1cc2c(cc1OC)-c1cc(Nc3ccc4c(c3)OCCO4)nc(=O)n1CC2,-3,94,-5,5.1*,4
Cc1ccc(-n2c(SCC(=O)Nc3ccc4c(c3)OCCO4)nnc2-c2cnccn2)cc1,-6,·,·,·,·
COc1cccc(C(O)c2nccn2Cc2ccccc2)c1OC (centres undefined),0,85,-2,12*,4
O=[N+]([O-])c1ccc2[nH]c(O)c(N=NC3CS(=O)(=O)CC3O)c2c1 (centres undefined),-1,96,-5,5.2*,5.0*
